Bioassay records deposited in PubChem by several laboratories.
Rows were chosen to be rich in hits. Some 2.6% of all compounds tested hit in one or more screens of this group.
LGR2 antag: Drosophila LGR2 receptor signaling inhibition | 380,000 compounds, 0.35% hits | inhibition, % at 9.99 µM | HEK293 LGR2, CRE-luciferase, bursicon-stimulated, 4 h;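 active = drop in luminescence signal, shown as inhibition above about 50% in the replicate tests, limit read from the data, passing the limit was not always enough; inconclusive = probably only some replicates passing the limit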;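 note: agonist challenge used bursicon conditioned medium at about half maximal strength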
TROY signal inh: TROY signaling inhibition | Q293 LMP1-TROYcd NF-kB luciferase reporter, 4 h | inhibition, % at 10 µM | 360,000 compounds, 0.98% hits | AID 1347056;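 active = compounds whose plate-normalised and pattern-corrected inhibition of the luciferase reporter signal at the single screening dose is 50% or more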
KKLEB tox: reduces viability of KKLEB cystic fibrosis airway cells; KKLEB CF airway cells viability, ATPlite luminescence, overnight; hits give low values; cells stimulated with P. aeruginosa culture filtrate; 360,000 compounds, 0.36% hits; activity change (cytotoxicity), % at 5 µM;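 active = corrected activity change at or below -50% at 5 µM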
EWS-Fli inh: blocks EWS/Fli oncoprotein-driven transcription; AID 651661; inhibition, % at 12.6 µM; A673 NR0B1-luciferase reporter, viability-normalised; 350,000 compounds, 0.67% hits;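 active = mean inhibition of at least 50% after viability correction, with every replicate also passing that limit; inconclusive = mean reaches 50% but only one of two replicates passes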;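 note: firefly luciferase signal divided by Alamar Blue viability fluorescence both relative to DMSO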
CF NFkB block: cystic fibrosis NF-kB activation inhibition | inhibition, % at 5 µM | 360,000 compounds, 0.86% hits | AID 588850 | KKLEB NF-kB-GFP reporter, PAF-induced, GFP fluorescence overnight;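 active = at least 50% inhibition at 5 µM, scaled per plate between neutral and stimulator controls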;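 note: PAF is a Pseudomonas aeruginosa culture filtrate used as stimulus; plate controls were PAF-stimulated DMSO wells for no effect and unstimulated DMSO wells for full effect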
TWEAK-Fn14 inh: inhibitors of TWEAK-Fn14 interaction signaling; inhibition, % at 10 µM; TWEAK-stimulated Fn14 reporter cells, luciferase luminescence, 8 h; 360,000 compounds, 2% hits; in the data active = inhibition above about 50%
Numbers without * were called inactive; ? = inconclusive; . = not tested or not shown.

SMILES	LGR2 antag	TROY signal inh	KKLEB tox	EWS-Fli inh	CF NFkB block	TWEAK-Fn14 inh
COc1ccc(S(=O)(=O)Nc2ccccn2)cc1	-0.7	-10.8	3.7	17.3	-12.4	1.5
CC[C@H](C)[C@@H](C(=O)NCCCCCCCCCCC(=O)N1CCN(C(=O)OC(C)(C)C)CC1)n1cc(CCCCCNC(=O)OC(C)(C)C)nn1	26.8	44.6	-1.4	22.8	9.9	96.3*
O=C(COc1ccc2ccccc2c1)NNC(=O)Cc1ccccc1	.	-5.1	2.7	-0.4	21.8	15.3
O=S(=O)(c1ccccc1)N1CCN(c2cc(-c3ccccc3)nc3ncnn23)CC1	.	32.3	9.1	.	14.7	70.3*
C[C@H]1CN([C@@H](C)CO)C(=O)c2cc(-c3cccc(F)c3)cnc2O[C@@H]1CN(C)Cc1cccc(F)c1	2.7	.	.	3.5	.	.
Cc1cc(C)c2nc(Cl)c(CN(Cc3ccco3)C(=O)Nc3ccccc3C)cc2c1	-10.6	3.6	-3.8	56.2*	19.2	17.1
COc1ccc(C(=O)NCCn2cc(SCC(=O)NCc3ccco3)c3ccccc32)cc1	.	63.7*	6.6	.	-4.8	45.5
O=C(C[C@@H]1CC[C@@H](NC(=O)CCN2CCCCC2)[C@@H](CO)O1)Nc1nccs1	21.0	.	.	0.2	.	.
Cc1noc(C)c1S(=O)(=O)Nc1ccc2c(c1)C(=O)N([C@@H](C)CO)C[C@@H](C)[C@H](CN(C)C(=O)c1ccccc1)OCCCC[C@@H](C)O2	-7.7	.	.	-2.5	.	.
Cc1cc(O)c(C(C)C)cc1C1(c2cc(C(C)C)c(O)cc2C)OC(=O)c2ccccc21	69.7*	85.4*	0.7	28.7	33.3	97.2*
COc1ccc(C2=CSC3=NCCN23)cc1F	.	54.1*	-8.9	.	2.9	-6.0
Cc1nc(N2CCN(C(=O)COc3ccccc3)CC2)c2c(C)c(C)sc2n1	.	39.3	0.3	.	-3.7	50.2*
Cn1ccc(C(=O)Nc2ccc3c(c2)OCCO3)n1	-14.6	-32.9	5.6	.	-18.5	33.1
CC(=O)Nc1ccc(S(=O)(=O)NCC(=O)NCCCc2ccccc2)cc1	9.9	-8.4	-2.3	.	-11.2	51.0*
CC1CC(C)CN(c2ncnc3c2cnn3-c2ccc(Cl)cc2)C1 (stereo not given)	10.3	78.1*	18.4	-27.4	-2.5	76.7*
COc1ccc(OC)c(CN2C(=O)c3ccccc3C2c2nnnn2-c2ccc3c(c2)OCCO3)c1 (stereo not given)	-9.8	14.5	.	51.9*	.	-6.5
CC(=O)OCCNc1cc(N2CCN(C)CC2)c2noc3c2c1C(=O)c1ccccc1-3	11.3	-15.6	-1.7	-10.4	-165.4	-8.4
COc1cc(-c2nc(-c3ccccc3)c(-c3cccs3)[nH]2)cc(OC)c1OC	.	7.6	8.7	.	-57.9	66.1*
Cc1[nH]c2ccccc2c1C(=O)C(C)OC(=O)c1ccc(NC(=O)CC#N)cc1 (stereo not given)	12.1	13.2	0.0	11.6	-3.6	13.4
COc1ccc(NC(=O)N(C)C[C@H]2OCCCC[C@@H](C)Oc3ccc(NC(=O)NC(C)C)cc3C(=O)N([C@H](C)CO)C[C@@H]2C)cc1	-4.3	.	.	-17.8	.	.
COc1ccc(C(=O)NCCn2cc(SCC(=O)NCC3CCCO3)c3ccccc32)cc1 (stereo not given)	-15.3	59.2*	5.3	-35.1	6.1	84.5*
Cc1cc(C(=O)N/N=C/c2cccc([N+](=O)[O-])c2)c(C)n1-c1ccccc1	-58.6	5.0	-7.2	.	2.3	-5.7
CCN1C(=O)C(=Cc2cccc(OC)c2Oc2ccc([N+](=O)[O-])cc2[N+](=O)[O-])SC1=S	8.4	-8.9	-84.3*	58.2*	88.3*	90.9*
O=C(CCl)N(C/C=C/c1ccccc1)c1ccc2c(c1)OCCO2	-30.7	22.7	-99.7*	44.6	91.9*	60.4*
O=C(CCNC(=O)c1ccccc1Cl)NCCc1ccc(C(F)(F)F)cc1	3.9	13.8	-2.1	-1.5	-17.6	71.5*
SMILES	LGR2 antag	TROY signal inh	KKLEB tox	EWS-Fli inh	CF NFkB block	TWEAK-Fn14 inh
COC(=O)c1cc(=O)n(CCc2ccc(OC)c(OC)c2)c(=Nc2ccc(F)c(Cl)c2)s1	54.7*	8.9	-8.1	13.5	26.9	59.8*
O=C(C[C@H]1CC[C@H](NS(=O)(=O)c2ccccc2)[C@H](CO)O1)NCc1ccc(Cl)c(Cl)c1	1.6	.	.	-4.8	.	.
C[C@@H]1CN([C@@H](C)CO)C(=O)c2ccccc2-c2ccccc2CO[C@@H]1CN(C)C(=O)NC1CCCCC1	-0.3	.	.	-8.1	.	.
CC(C)Nc1nc(Nc2ccccc2Cl)c2sccc2n1	6.9	29.1	-26.8	-1.7	26.3	64.5*
C[C@@H]1CN([C@H](C)CO)C(=O)c2cc(NC(=O)Nc3ccc(C(F)(F)F)cc3)ccc2O[C@H]1CN(C)C(=O)Nc1ccc(C(F)(F)F)cc1	-10.4	.	.	1.9	.	.
CO[C@H]1CN(C)C(=O)c2cc(NC(C)=O)ccc2OC[C@H](C)N(C(=O)CN(C)C)C[C@H]1C	6.2	.	.	.	.	.
COc1ccc(NS(=O)(=O)c2cc(NC(=O)c3ccc(F)cc3)ccc2OC)cc1	6.9	10.1	-8.2	.	-1.7	23.3
COc1ccc2c3c([nH]c2c1)[C@H](CO)N(C(=O)c1cnccn1)CC31CN(S(=O)(=O)c2ccccc2)C1	16.1	.	.	1.2	.	.
CCOC(=O)c1cnc(-n2nc(C)cc2C)nc1NC	.	-19.2	2.1	.	2.8	-3.4
COc1cccc(/C=N/n2c(C3CCCCC3)n[nH]c2=S)c1OC	-9.3	-12.5	5.3	8.3	19.9	-5.9
N#Cc1c(N)[nH]c2ccc(Sc3ccccc3)cc12	-19.6	29.9	-13.7	60.7*	47.0	4.6
Cc1ccc(C(C)C)c(OCC(=O)Nc2sc3c(c2C#N)CC(C)(C)NC3(C)C)c1	.	47.4	-14.9	.	21.4	50.1*
O=C(Nc1ccc2c(c1)[C@@H]1C[C@@H](CC(=O)N3CCc4ccccc4C3)O[C@@H](CO)[C@@H]1O2)c1ccc2c(c1)OCO2	15.0	.	.	8.4	.	.
O=C(O)CSc1nnc(-c2ccc3c(c2)OCO3)o1	5.4	3.8	1.6	.	10.0	1.2
CC(C)C#Cc1ccc2c(c1)O[C@H](CN(C)C(=O)c1cccnc1)[C@@H](C)CN([C@@H](C)CO)S2(=O)=O	-4.2	.	.	-1.3	.	.
C=C(C)CN(CC)C(=O)Cn1cnc2c(oc3ccccc32)c1=O	31.4	54.2*	9.5	-14.1	1.7	-11.1
Clc1ccccc1-c1nnc2sc(CCc3ccccc3)nn12	-2.6	-16.8	10.4	-2.0	5.0	8.1
O=C(C(=O)c1cc(Br)ccc1O)c1cc(Br)ccc1O	38.6	66.0*	-28.4	18.9	60.3*	33.8
Cc1cc(C)c(-c2c(O)c3cccc4c3n(c2=O)CCC4)c(C)c1	.	3.1	1.7	.	-15.1	55.6*
O=C(C[C@@H]1C=C[C@@H](NS(=O)(=O)c2ccccc2)[C@H](CO)O1)NCCN1CCCCC1	-5.3	.	.	-36.1	.	.
C=CCNC(=O)[C@H]1[C@@H]2C(=O)O[C@@H](c3ccccc3)[C@@H](c3ccccc3)N2[C@@H](c2ccc(O)cc2)[C@]12C(=O)N(C(=O)OCCOC)c1ccc(C#CCC(C(=O)OC)C(=O)OC)cc12	.	.	.	-15.7	.	.
N#C/C(=C\c1cccs1)C(=O)Nc1nccs1	-17.9	2.2	2.6	-123.1	-10.3	52.9*
Cn1nccc1C(=O)Nc1ccc(S(=O)(=O)N2CCCC2)cc1	5.0	6.5	14.7	3.3	-10.0	1.3
COC(=O)/C=C/C(=O)Nc1cccc(C(F)(F)F)c1	0.6	-5.8	-44.9	6.4	26.9	51.4*
